# ChEMBL document CHEMBL1961873, “Compounds: GSK PKIS; Assays: Nanosyn kinase panel” (2012)
# Key:
# [1] = molecular target: Death-associated protein kinase 1 (Homo sapiens) (UniProt P53355); conditions: at 1 µM;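 also: each value is a mean inhibition figure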
# [2] = molecular target: T1, Serine/threonine-protein kinase DCLK2 (Homo sapiens) (UniProt Q8N568); conditions: at 0.1 µM
# T1 sequence (whole entry): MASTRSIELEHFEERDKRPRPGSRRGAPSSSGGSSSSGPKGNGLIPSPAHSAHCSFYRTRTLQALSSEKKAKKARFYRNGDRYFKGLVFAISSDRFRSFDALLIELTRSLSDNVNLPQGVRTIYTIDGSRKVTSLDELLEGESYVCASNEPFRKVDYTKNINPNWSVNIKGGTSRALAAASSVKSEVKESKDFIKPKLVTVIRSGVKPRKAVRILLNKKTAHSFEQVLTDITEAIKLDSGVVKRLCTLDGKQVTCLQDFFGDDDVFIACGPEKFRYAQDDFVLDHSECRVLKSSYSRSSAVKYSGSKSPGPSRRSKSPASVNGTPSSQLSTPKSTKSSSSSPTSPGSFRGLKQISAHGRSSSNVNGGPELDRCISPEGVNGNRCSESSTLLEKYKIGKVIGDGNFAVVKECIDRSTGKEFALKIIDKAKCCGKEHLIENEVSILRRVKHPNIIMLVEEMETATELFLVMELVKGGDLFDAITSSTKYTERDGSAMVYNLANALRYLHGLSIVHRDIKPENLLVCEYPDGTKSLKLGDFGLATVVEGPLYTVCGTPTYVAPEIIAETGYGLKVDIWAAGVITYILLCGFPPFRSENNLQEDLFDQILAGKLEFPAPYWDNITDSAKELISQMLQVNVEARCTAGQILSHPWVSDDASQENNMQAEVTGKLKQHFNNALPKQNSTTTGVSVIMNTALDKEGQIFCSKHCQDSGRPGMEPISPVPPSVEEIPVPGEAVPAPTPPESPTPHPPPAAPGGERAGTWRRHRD
# [3] = molecular target: T1, Serine/threonine-protein kinase DCLK2 (Homo sapiens); conditions: at 1 µM
# [4] = molecular target: MAP kinase-activated protein kinase 2 (Homo sapiens) (UniProt P49137); conditions: at 0.1 µM
# [5] = molecular target: MAP kinase-activated protein kinase 2 (Homo sapiens) (UniProt P49137); conditions: at 1 µM
# [6] = molecular target: MAP kinase-activated protein kinase 3 (Homo sapiens) (UniProt Q16644); conditions: at 0.1 µM
# [7] = molecular target: MAP kinase-activated protein kinase 3 (Homo sapiens) (UniProt Q16644); conditions: at 1 µM
# [8] = molecular target: Serine/threonine-protein kinase MARK1 (Homo sapiens) (UniProt Q9P0L2); conditions: at 0.1 µM
# [9] = molecular target: Serine/threonine-protein kinase MARK1 (Homo sapiens) (UniProt Q9P0L2); conditions: at 1 µM
# [10] = molecular target: MAP/microtubule affinity-regulating kinase 3 (Homo sapiens) (UniProt P27448); conditions: at 0.1 µM
# [11] = molecular target: MAP/microtubule affinity-regulating kinase 3 (Homo sapiens) (UniProt P27448); conditions: at 1 µM
# [12] = molecular target: T2, MAP/microtubule affinity-regulating kinase 4 (Homo sapiens) (UniProt Q96L34); conditions: at 0.1 µM
# T2 sequence (whole entry): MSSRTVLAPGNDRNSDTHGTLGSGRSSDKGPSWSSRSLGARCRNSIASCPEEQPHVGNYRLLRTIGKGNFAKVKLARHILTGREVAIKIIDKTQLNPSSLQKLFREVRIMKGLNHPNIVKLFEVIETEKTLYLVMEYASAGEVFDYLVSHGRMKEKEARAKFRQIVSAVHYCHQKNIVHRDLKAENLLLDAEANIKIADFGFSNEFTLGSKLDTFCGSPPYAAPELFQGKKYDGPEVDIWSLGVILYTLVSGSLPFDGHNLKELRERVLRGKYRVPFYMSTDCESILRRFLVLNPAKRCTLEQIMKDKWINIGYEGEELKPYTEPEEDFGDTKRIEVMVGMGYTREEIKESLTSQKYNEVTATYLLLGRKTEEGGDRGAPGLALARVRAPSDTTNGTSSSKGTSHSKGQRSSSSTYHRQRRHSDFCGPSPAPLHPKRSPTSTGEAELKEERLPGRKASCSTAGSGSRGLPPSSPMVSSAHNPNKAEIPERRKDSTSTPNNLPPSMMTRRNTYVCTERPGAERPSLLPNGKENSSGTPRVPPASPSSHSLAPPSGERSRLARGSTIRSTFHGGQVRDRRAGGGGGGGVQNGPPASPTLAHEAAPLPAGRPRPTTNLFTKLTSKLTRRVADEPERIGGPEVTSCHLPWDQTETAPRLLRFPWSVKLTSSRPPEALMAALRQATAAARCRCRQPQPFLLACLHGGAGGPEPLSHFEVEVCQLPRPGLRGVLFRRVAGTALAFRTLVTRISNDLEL
# [13] = molecular target: T2, MAP/microtubule affinity-regulating kinase 4 (Homo sapiens); conditions: at 1 µM
# [14] = molecular target: Maternal embryonic leucine zipper kinase (Homo sapiens) (UniProt Q14680); conditions: at 0.1 µM
# [15] = molecular target: Maternal embryonic leucine zipper kinase (Homo sapiens) (UniProt Q14680); conditions: at 1 µM
# [16] = molecular target: MAP kinase-interacting serine/threonine-protein kinase 1 (Homo sapiens) (UniProt Q9BUB5); conditions: at 0.1 µM
# [17] = molecular target: MAP kinase-interacting serine/threonine-protein kinase 1 (Homo sapiens) (UniProt Q9BUB5); conditions: at 1 µM
# [18] = molecular target: MAP kinase-interacting serine/threonine-protein kinase 2 (Homo sapiens) (UniProt Q9HBH9); conditions: at 0.1 µM
# [19] = molecular target: MAP kinase-interacting serine/threonine-protein kinase 2 (Homo sapiens) (UniProt Q9HBH9); conditions: at 1 µM
# [20] = molecular target: Serine/threonine-protein kinase MARK2 (Homo sapiens) (UniProt Q7KZI7); conditions: at 0.1 µM;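 also: mean percent inhibition of PAR-1Balpha kinase activity, reported from the GSK PKIS screen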
# MAP/microtubule affinity-regulating kinase 3 (Homo sapiens), sequence (P27448 whole entry, looked up): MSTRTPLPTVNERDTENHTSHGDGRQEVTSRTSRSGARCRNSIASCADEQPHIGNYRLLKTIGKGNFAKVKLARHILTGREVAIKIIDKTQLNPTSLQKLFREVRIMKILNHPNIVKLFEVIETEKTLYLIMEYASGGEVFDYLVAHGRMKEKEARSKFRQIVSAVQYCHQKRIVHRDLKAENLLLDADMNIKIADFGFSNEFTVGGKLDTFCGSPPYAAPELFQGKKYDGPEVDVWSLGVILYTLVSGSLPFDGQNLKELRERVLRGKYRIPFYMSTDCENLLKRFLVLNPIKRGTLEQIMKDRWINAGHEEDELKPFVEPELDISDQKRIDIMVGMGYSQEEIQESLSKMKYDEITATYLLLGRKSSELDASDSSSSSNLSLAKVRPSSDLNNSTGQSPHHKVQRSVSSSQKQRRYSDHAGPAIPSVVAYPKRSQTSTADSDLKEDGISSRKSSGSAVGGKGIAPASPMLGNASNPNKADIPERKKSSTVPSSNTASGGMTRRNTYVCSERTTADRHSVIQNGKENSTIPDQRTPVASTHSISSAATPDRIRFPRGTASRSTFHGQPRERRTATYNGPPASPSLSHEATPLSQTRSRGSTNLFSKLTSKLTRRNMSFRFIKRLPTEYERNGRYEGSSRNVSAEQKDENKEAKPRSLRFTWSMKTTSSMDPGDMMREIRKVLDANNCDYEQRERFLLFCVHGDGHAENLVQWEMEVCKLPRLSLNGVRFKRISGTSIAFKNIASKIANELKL
# MAP kinase-activated protein kinase 2 (Homo sapiens), sequence (P49137 whole entry, looked up): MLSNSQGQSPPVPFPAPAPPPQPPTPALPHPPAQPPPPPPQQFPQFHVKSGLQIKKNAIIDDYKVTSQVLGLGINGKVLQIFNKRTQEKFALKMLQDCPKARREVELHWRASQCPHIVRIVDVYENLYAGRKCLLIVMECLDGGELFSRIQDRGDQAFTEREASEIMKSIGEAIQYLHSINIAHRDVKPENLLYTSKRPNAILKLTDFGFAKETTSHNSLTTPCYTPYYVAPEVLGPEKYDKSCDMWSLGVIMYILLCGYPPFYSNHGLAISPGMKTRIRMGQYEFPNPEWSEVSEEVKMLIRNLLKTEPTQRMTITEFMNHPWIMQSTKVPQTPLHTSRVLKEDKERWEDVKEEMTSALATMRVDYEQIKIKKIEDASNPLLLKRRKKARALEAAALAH
# Serine/threonine-protein kinase MARK1 (Homo sapiens), sequence (Q9P0L2 whole entry, looked up): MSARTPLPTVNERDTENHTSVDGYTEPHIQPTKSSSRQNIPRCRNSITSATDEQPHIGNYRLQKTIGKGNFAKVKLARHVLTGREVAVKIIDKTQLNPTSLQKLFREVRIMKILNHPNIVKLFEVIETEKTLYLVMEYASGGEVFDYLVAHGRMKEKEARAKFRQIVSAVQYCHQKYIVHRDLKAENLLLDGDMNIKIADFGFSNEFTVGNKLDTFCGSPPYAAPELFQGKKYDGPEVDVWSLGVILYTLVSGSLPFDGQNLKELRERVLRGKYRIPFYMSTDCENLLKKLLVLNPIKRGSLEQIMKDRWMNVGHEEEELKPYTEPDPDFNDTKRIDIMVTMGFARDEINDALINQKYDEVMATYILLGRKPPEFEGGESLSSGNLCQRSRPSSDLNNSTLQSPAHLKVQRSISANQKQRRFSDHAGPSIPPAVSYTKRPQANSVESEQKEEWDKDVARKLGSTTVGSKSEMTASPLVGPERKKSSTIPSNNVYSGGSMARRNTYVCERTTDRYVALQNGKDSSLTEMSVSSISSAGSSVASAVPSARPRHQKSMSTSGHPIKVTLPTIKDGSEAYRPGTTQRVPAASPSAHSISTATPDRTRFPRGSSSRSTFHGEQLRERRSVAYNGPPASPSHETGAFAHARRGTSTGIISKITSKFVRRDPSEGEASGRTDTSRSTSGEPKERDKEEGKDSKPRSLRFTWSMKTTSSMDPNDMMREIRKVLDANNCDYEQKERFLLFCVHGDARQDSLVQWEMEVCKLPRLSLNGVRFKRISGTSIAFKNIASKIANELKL
# MAP kinase-activated protein kinase 3 (Homo sapiens), sequence (Q16644 whole entry, looked up): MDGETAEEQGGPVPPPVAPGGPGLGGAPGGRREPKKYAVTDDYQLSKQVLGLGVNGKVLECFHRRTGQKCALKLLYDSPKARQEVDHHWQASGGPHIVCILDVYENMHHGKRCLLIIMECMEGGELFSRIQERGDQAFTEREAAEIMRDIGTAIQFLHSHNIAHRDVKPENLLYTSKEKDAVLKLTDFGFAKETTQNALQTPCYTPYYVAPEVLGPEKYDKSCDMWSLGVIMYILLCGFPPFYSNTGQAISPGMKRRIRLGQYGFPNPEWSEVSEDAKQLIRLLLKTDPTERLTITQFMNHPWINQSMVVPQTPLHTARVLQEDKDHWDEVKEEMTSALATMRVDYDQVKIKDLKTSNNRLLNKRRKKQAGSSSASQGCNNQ
# MAP kinase-interacting serine/threonine-protein kinase 2 (Homo sapiens), sequence (Q9HBH9 whole entry, looked up): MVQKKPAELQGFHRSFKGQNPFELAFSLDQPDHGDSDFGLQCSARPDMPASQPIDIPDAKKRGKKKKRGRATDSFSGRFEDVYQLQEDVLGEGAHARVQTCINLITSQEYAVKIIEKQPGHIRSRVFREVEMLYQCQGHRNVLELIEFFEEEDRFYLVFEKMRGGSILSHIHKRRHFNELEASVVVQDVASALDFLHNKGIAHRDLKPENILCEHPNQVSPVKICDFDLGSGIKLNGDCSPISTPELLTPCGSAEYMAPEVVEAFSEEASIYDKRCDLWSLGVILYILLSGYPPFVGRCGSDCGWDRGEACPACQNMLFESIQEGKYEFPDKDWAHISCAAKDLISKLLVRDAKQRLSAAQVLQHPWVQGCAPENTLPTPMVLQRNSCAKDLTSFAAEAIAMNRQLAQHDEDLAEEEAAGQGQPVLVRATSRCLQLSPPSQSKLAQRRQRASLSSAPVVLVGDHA
# Maternal embryonic leucine zipper kinase (Homo sapiens), sequence (Q14680 whole entry, looked up): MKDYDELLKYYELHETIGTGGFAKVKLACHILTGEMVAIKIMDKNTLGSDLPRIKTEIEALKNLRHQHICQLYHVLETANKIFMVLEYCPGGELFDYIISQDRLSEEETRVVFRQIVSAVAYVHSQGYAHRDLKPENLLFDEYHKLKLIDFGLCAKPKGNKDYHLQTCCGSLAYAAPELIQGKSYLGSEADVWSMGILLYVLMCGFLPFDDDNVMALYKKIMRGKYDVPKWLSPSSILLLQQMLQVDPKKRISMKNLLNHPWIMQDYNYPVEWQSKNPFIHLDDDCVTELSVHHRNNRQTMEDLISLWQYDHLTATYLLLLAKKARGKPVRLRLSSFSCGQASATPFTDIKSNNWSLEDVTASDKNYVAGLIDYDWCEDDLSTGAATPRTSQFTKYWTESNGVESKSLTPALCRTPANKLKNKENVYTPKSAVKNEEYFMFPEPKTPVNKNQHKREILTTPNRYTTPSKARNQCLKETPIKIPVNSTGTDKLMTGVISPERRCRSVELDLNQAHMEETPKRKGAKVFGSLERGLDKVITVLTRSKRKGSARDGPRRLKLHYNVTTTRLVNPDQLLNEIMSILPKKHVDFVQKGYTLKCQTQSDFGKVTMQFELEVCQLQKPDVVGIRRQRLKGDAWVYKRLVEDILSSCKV
# Death-associated protein kinase 1 (Homo sapiens), sequence (P53355 whole entry, looked up): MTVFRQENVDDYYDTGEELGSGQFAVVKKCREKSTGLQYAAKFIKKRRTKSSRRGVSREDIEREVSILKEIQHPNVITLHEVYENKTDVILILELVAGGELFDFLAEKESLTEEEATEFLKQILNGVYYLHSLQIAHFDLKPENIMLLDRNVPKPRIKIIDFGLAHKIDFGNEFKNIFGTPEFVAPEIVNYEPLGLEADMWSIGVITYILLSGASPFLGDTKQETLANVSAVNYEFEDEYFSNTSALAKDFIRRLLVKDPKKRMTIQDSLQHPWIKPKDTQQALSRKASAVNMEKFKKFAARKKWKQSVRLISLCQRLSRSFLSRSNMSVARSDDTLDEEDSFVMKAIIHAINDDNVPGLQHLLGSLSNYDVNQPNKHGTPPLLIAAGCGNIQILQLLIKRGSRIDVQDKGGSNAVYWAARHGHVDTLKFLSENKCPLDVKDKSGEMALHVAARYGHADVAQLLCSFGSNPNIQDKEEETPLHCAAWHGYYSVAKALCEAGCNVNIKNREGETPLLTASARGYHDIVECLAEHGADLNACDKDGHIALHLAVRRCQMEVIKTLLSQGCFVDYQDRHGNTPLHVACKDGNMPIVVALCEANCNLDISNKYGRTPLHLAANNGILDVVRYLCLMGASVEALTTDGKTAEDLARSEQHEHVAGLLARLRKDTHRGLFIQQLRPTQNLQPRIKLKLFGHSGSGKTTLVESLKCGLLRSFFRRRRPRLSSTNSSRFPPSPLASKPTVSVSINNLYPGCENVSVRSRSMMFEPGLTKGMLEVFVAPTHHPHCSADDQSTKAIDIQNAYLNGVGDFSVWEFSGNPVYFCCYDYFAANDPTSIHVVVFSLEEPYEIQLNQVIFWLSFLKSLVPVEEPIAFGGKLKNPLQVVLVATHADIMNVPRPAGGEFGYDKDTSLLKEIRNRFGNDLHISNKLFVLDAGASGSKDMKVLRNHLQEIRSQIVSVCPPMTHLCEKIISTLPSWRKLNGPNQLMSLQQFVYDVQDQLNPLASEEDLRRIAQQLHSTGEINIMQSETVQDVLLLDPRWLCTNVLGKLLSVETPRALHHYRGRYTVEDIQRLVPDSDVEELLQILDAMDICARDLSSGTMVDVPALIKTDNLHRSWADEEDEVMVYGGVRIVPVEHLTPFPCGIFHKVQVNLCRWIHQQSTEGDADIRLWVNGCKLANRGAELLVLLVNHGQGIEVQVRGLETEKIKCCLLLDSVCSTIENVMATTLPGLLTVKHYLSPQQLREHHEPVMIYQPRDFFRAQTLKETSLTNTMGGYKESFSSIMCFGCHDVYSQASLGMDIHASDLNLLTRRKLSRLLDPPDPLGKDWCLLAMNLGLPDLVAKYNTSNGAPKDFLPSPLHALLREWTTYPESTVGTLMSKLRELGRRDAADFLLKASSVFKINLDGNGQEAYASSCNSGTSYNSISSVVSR
Structure (SMILES),inhibition [1] [%],inhibition [2] [%],inhibition [3] [%],inhibition [4] [%],inhibition [5] [%],inhibition [6] [%],inhibition [7] [%],inhibition [8] [%],inhibition [9] [%],inhibition [10] [%],inhibition [11] [%],inhibition [12] [%],inhibition [13] [%],inhibition [14] [%],inhibition [15] [%],inhibition [16] [%],inhibition [17] [%],inhibition [18] [%],inhibition [19] [%],inhibition [20] [%]
Cc1ccc(C(=O)NC2CCC2)cc1-c1ccc(C(=O)NCC2CC2)cc1,4.36,0.61,4.16,1.17,0.94,5.84,18.9,2.6,1.46,3.09,0.6,0.84,0.72,3.33,1.69,0.33,3.09,0.84,1.97,0.5
COC(=O)Nc1nc2ccc(Sc3ccc(NC(=O)Nc4cc(C(F)(F)F)ccc4F)cc3)cc2[nH]1,4.23,-1.02,0.05,0.97,0.6,4.28,12.6,1.73,2.38,1.35,1.81,-1.27,-0.2,-2.18,-2.88,-0.03,4.58,0.6,1.48,0.92
CCc1nccc2c1nc(-c1nonc1N)n2CC,2.17,-1.22,4.54,-0.33,-0.34,0.57,2.5,1.68,1.49,1,-0.48,0.74,0.5,-0.92,0.69,-0.04,2.83,-0.46,4.5,0.35
CCS(=O)(=O)c1ccc(OC)c(Nc2ncc(-c3ccccc3Cl)o2)c1,4.97,-0.26,5.11,0.24,-0.21,2.9,3.29,0.31,0.38,1.45,-1.14,-1.13,0.41,-0.46,3.44,1.1,5.2,0.17,7.7,1.4
Clc1ccc(CNc2nccc(-c3cnn4ncccc34)n2)cc1,11.8,-0.21,-0.19,3.88,3.81,7.41,7.89,1.55,1.16,0.99,2.59,-0.78,-0.74,-0.99,16.4,1.08,6.48,1.92,10.7,-0.61
COc1cccc(-n2cnc3c(N/N=C/c4ccncc4)ncnc32)c1,-2.81,-3.07,-0.03,-0.39,-0.48,-0.9,-2.07,1.01,6.09,1.08,3.88,0.84,4.83,-1.92,-4.7,0.43,16.5,3.13,13.7,0.99
NC(=O)Cc1ccccc1Oc1nccc(-c2c(-c3ccc(F)cc3)ncn2C2CCNCC2)n1,4.92,0.97,0.45,0.74,0.89,13.4,28.7,2.13,4.3,9.03,5.15,1.54,1.97,1.5,5.18,1.93,1.72,0.62,0.77,1.48
